The values that follow come from PubChem BioAssay.

For one assay, the target named is Albumin (Bos taurus) (UniProt P02769). Kind of assay: bovine serum albumin binders on microarray, profiling panel, artefact control for SMM control protein annotation, biochemical, small-molecule microarray, Alexa647 label, 635/667 nm fluorescence (AID 1118).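 Also: score merges 667 nm emission intensity and signal-to-noise per printed compound spot.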 Particulars: BSA-A647 binding, fluorescence 635 nm, higher = more signal.
Assay [1] in a line: small-molecule microarray binders of probe aXIP, primary screen, biochemical, NeuroSMM set, 635/667 nm fluorescence (AID 1119).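 Also: probe is the protein aXip251-270 applied at 1 µg/mL to compound-printed slides; binding of probe to printed compounds measured as 667 nm fluorescence plus signal to noise.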 Particulars: higher = more signal, called active from +8 up or from −8 down.
The nature of assay [2]: small-molecule binders of probe aNOTCH3, primary screen, biochemical, small-molecule microarray, 635/667 nm fluorescence (AID 1120).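 Also: probe is a biotin-tagged antibody raised against NOTCH3 rather than NOTCH3 protein; score merges spot fluorescence near 667 nm with spot signal to noise.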 Particulars: higher = more signal.
Assay [3] in a line: small-molecule binders of probe aNOTCH2, primary screen, biochemical, small-molecule microarray, 635/667 nm fluorescence (AID 1121).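 Also: score merges feature fluorescence read at 667 nm with its signal to noise.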 Particulars: higher = more signal.
In assay [4] the target is Carbonic anhydrase 2 (Homo sapiens) (UniProt P00918). Kind of assay: CAII small-molecule binders, profiling panel, biochemical, small-molecule microarray, Alexa647-labelled CAII (AID 1122). Particulars: CAII-A647 binding fluorescence, higher = more signal.
Assay [5] is described as follows: COS7 lysate on small-molecule microarray, probe aHis, 635 nm (AID 1123).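 Also: z-score combines 667nm fluorescence intensity with signal-to-noise per printed compound spot.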 Particulars: COS7 cell lysate, fluorescence, higher = more signal.
The nature of assay [6]: compound binding in COS7 lysate, probe aLAP1, primary screen, cell lysate, small-molecule microarray (AID 1124).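 Also: lysate comes from COS7 cells expressing LAP1 and is applied at 0.3 µg/mL; score merges spot fluorescence near 667 nm with signal-to-noise over triplicate slides.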 Conditions: probe aLAP1, fluorescence, higher = more signal.
In a further assay the test system is Sam68 (KHDRBS1). Kind of assay: Sam68 small-molecule binders, primary screen, biochemical, small-molecule microarray, 635 nm fluorescence (AID 1125).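 Also: score merges 667 nm channel intensity with signal to noise over triplicate slides.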 Conditions: small-molecule microarray binding, higher = more signal.
In assay [7] the test system is Chordin-like protein 2 (CHRDL2). Kind of assay: CHRDL2 small-molecule binders, primary screen, biochemical, small-molecule microarray, 635 nm fluorescence (AID 1126).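 Also: printed compound slides probed with Chrdl2 protein at 4 µg/mL for 1 h at 4 C; score merges 667 nm emission intensity with signal to noise over three replicate slides.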 Conditions: small-molecule microarray binding, fluorescence 635 nm; higher = more signal.
Assay [8] addresses Concanavalin-A (Canavalia ensiformis) (UniProt P02866). Kind of assay: ConA small-molecule binders, primary screen, artefact control for SMM control protein annotation, biochemical, small-molecule microarray, Alexa647 label, 635 nm (AID 1127).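 Also: z combines 667 nm emission intensity with signal-to-noise across three replicate slides.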 Particulars: ConA-A647 binding fluorescence, higher = more signal.
Assay [9] can be described thus: anti-His antibody binders, primary screen, artefact control for SMM control protein annotation, biochemical, small-molecule microarray, 635 nm fluorescence (AID 1128).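 Also: score merges feature fluorescence with signal-to-noise for each printed compound spot.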 Conditions: anti-His Alexa647 antibody binding, higher = more signal.
Assay [10] concerns Human papillomavirus type 1a E7 protein (residues 1-88). Kind of assay: HPV1a E7 small-molecule binders, primary screen, biochemical, small-molecule microarray, residues 1-88, 635 nm (AID 1129). Conditions: small-molecule microarray binding, fluorescence 635 nm; higher = more signal.
The target in assay [11] is Focal adhesion kinase 1 (Homo sapiens) (UniProt Q05397). Kind of assay: small-molecule microarray binders of FAK, primary screen, biochemical, 635/667 nm fluorescence, BSA, DTT (AID 1130).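 Also: composite of spot emission at 667 nm and signal to noise over triplicate slides.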 Particulars: PTK2 binding, 635 nm fluorescence, higher = more signal.
For assay [12], the system named is Fibrinogen (Alexa647-labelled). Kind of assay: fibrinogen binders on compound microarrays, profiling panel, artefact control for SMM control-protein annotation, biochemical, small-molecule microarray, 635/667 nm fluorescence (AID 1131).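 Also: z-score merges 667 nm fluorescence with per-spot signal-to-noise over triplicate slides.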 Conditions: fibrinogen-A647 binding fluorescence, higher = more signal.
In assay [13] the target is Follistatin (Homo sapiens) (UniProt P19883). Kind of assay: follistatin binders on small-molecule microarrays, primary screen, biochemical, small-molecule microarray, 635/667 nm fluorescence (AID 1132). Particulars: FST binding, 635 nm fluorescence, higher = more signal.
Assay [14] deals with Fibroblast growth factor 2 (Homo sapiens) (UniProt P09038). Kind of assay: FGF2 binders on small-molecule microarrays, primary screen, biochemical, small-molecule microarray, 635/667 nm fluorescence (AID 1133). Conditions: small-molecule microarray binding, FGF2, fluorescence 635/667; higher = more signal.
The nature of assay [15]: mitochondrial membrane potential change in A549 cells, profiling panel, cell-based, JC-1 fluorescence, basal, 24 h, 100 nL (AID 1138).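 Also: A549 lung adenocarcinoma cells under basal conditions with no added stimulus; test concentration not given here.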 Particulars: higher = more signal.
The test system of a further assay is Lefty1. Kind of assay: Lefty1 binders on small-molecule microarrays, primary screen, biochemical, small-molecule microarray, 635/667 nm fluorescence (AID 1139). Conditions: small-molecule microarray binding, fluorescence 635/667; higher = more signal.
Assay [16] concerns wheat germ agglutinin (Triticum aestivum), Alexa647-labelled. Kind of assay: wheat germ agglutinin binders on compound microarrays, profiling panel, artefact control for SMM control-protein annotation, biochemical, small-molecule microarray, 635/667 nm fluorescence (AID 1140).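 Also: score merges 667 nm feature emission with signal to noise over triplicate slides.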 Particulars: WGA-A647 binding, 635 nm fluorescence, higher = more signal.
For assay [17], the target named is Luciferin 4-monooxygenase (Photinus pyralis) (UniProt P08659). Kind of assay: firefly luciferase enzyme inhibitors, primary screen, biochemical, luminescence, purified enzyme, 2006 set (AID 1141).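 Also: cell-free assay with purified firefly luciferase at 100 ng per well in PBS; test concentration not given here.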 Conditions: SteadyGlo luminescence, 30 min, higher = more signal, called active from +8 up or from −8 down.

Active and inactive are the calls of the source.

Follistatin (Homo sapiens), sequence (P19883 whole entry, looked up): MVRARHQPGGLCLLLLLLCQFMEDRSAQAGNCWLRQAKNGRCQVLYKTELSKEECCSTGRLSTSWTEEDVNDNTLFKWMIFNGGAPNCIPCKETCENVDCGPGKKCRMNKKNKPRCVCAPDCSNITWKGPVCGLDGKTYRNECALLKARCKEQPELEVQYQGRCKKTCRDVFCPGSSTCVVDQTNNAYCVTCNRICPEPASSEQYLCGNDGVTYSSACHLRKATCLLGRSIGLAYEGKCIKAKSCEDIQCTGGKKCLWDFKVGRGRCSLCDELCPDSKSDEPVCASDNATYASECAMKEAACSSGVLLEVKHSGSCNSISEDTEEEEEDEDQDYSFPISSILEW
Concanavalin-A (Canavalia ensiformis), sequence (P02866 whole entry, looked up): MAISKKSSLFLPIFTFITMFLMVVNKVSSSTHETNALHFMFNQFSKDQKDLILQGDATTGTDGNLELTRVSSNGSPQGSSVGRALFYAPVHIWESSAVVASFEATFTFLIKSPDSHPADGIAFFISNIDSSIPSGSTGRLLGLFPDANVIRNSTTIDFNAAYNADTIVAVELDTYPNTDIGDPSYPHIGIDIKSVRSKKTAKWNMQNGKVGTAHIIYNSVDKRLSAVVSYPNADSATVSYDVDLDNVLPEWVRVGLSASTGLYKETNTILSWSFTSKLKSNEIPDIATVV
Luciferin 4-monooxygenase (Photinus pyralis), sequence (P08659 whole entry, looked up): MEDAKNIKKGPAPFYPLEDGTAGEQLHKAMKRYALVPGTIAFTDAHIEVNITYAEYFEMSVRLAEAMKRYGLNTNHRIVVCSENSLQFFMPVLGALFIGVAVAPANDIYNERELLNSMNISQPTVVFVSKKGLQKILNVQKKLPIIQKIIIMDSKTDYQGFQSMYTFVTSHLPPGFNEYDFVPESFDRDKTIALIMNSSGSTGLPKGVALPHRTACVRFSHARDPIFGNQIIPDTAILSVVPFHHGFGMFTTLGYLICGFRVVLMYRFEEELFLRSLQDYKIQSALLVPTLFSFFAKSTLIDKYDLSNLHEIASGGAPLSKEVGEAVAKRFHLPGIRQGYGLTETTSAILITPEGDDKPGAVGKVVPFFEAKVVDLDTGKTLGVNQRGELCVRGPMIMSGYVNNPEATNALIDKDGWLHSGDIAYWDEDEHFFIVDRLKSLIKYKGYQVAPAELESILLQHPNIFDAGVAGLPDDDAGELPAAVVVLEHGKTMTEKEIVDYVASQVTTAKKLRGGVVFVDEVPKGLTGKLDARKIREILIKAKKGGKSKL
Fibroblast growth factor 2 (Homo sapiens), sequence (P09038 whole entry, looked up): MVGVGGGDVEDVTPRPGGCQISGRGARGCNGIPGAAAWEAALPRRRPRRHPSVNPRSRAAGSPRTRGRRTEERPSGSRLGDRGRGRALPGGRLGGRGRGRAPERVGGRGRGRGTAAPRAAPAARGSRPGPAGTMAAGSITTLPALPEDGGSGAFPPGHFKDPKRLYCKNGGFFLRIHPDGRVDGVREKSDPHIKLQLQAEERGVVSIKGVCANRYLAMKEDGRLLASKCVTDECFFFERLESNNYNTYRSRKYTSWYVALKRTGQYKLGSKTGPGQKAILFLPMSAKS
Focal adhesion kinase 1 (Homo sapiens), sequence (Q05397 whole entry, looked up): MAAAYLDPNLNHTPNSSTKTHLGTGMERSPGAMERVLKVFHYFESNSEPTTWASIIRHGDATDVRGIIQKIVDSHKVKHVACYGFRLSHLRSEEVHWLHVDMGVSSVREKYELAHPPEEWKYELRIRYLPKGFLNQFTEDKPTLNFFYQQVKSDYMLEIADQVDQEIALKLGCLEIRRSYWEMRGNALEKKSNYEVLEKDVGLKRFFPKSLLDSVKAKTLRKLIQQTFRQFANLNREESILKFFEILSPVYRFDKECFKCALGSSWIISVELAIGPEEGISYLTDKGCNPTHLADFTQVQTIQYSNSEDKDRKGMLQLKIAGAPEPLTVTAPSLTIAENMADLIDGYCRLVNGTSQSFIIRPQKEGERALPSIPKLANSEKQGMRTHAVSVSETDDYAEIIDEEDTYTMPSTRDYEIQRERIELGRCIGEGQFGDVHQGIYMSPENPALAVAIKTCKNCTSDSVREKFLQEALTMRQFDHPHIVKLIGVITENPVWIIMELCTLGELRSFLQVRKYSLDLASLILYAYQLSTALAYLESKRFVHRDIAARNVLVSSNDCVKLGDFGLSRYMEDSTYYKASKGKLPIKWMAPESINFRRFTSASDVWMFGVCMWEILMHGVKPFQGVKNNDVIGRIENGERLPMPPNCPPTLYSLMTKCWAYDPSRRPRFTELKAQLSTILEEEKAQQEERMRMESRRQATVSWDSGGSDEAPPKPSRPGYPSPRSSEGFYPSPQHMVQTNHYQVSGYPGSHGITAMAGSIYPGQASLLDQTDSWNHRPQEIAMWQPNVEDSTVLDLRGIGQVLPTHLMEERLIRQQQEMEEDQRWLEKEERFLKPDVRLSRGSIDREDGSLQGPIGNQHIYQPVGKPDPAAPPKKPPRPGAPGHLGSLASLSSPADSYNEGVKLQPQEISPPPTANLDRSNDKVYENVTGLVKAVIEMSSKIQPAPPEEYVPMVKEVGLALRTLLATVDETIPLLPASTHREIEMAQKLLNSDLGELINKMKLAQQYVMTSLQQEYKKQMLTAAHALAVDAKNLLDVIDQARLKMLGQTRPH
Albumin (Bos taurus), sequence (P02769 whole entry, looked up): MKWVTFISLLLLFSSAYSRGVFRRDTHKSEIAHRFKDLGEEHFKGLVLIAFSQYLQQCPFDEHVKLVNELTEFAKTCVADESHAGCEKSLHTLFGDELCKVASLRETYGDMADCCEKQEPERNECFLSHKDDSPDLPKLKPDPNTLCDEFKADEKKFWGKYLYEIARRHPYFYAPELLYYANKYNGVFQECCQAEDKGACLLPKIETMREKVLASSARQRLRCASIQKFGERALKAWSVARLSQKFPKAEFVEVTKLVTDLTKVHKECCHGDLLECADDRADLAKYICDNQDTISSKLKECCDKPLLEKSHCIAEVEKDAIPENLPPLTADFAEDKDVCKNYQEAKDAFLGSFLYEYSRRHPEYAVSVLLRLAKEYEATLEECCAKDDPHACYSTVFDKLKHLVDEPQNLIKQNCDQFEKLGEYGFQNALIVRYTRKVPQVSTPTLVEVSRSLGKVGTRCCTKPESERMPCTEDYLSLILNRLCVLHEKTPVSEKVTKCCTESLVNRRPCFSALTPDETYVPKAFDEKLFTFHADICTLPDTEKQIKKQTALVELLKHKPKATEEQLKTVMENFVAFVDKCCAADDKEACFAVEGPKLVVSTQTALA

As to `CCCCC(CC)C(O)C1C=CC2C(=O)N(c3ccccc3)C(=O)C2N1Nc1ccccc1F` (stereo not given), the composite z-score with Albumin (Bos taurus) was 0.468; in assay [2], 0.225; in [3] it was -0.153; in [4] it was 0.749; in assay [5], 2.75; in [6] it was 0.51. In addition, the composite z-score is 1.12 in the assay on Sam68 (KHDRBS1); -0.904 in [7]; 0.0845 in assay [8]; 2.22 in [9]; 1.2 in assay [10]; 0.1 in [11]. In addition, the composite z-score was -0.209 in assay [12]; 0.729 in assay [13]; -0.315 in assay [14]; 0.276 in the assay on Lefty1; 0.357 in assay [16]. Moreover, the composite Z-score in assay [1] was -0.243 (inactive). Besides, the z-score was -1.04 in [15] and 1.61 (inactive) in [17].

In the case of `Cc1ccccc1C(O)C1C=CC2C(=O)NC(=O)C2N1Nc1ccccn1` (stereo not given), the composite z-score with Albumin (Bos taurus) was 0.65; in [2], -0.15; in [3] it was -0.14; in [4], 0.355; in assay [5], 0.78; in assay [6], 0.483. For the same compound, the composite z-score with Sam68 (KHDRBS1) was -0.805; in assay [7] it was 0.102; in assay [8] it was -0.227; in assay [9], 0.744; in assay [10], 0.108; in [11], 0.0312. The composite z-score in assay [12] is 0.693; in assay [13], -0.145; in [14], -0.227; in the assay with Lefty1, -0.0955; in assay [16], 0.159. The composite Z-score in assay [1] is 0.497 (inactive). The results for the z-score in assay [15] and in assay [17] were 0.0755 and -0.792 (inactive), respectively.

Regarding `CCOC(=O)C[C@H]1[C@H](OC(=O)c2ccc(C(=O)c3ccccc3)cc2)[C@@H](NC(=O)c2ccc(-c3ccccc3)cc2)c2cc(OCCCO)ccc2N1C(=O)Cc1ccc(OC)cc1`, the composite z-score with Albumin (Bos taurus) was 0.519; in assay [2], 0.16; in [3], 0.121; in [4] it was 0.177; in assay [5] it was 0.93; in assay [6], 0.0285. Besides, the composite z-score in the assay with Sam68 (KHDRBS1) is 0.512; in assay [7] it was -0.0479; in [8], 0.458; in assay [9] it was 0.0658; in assay [10] it was 0.556; in assay [11] it was 0.0784. In addition, the composite z-score is 0.544 in [12]; 0.51 in assay [13]; -0.205 in assay [14]; 0.374 in the assay with Lefty1; 0.223 in assay [16]. Also, the composite Z-score in assay [1] is -0.153 (inactive). The z-score was 0.967 in assay [15] and 0.408 (inactive) in assay [17].

On to `CCOC(=O)C[C@H]1[C@H](OC(=O)c2ccc(-c3ccccc3)cc2)[C@@H](NC(=O)CC(C)C)c2cc(OCCCO)ccc2N1C(=O)c1ccc2ccccc2n1`, for which the composite z-score with Albumin (Bos taurus) was 0.363; in [2] it was 0.041; in [3], -0.161; in [4] it was 0.0808; in [5], 1.19; in [6], -0.259. In addition, the composite z-score is 0.787 in the assay on Sam68 (KHDRBS1); 0.0987 in assay [7]; 1.07 in assay [8]; -0.282 in assay [9]; 0.516 in assay [10]; 0.365 in [11]. In addition, the composite z-score in assay [12] was 0.944; in assay [13], 0.285; in assay [14], 0.0792; in the assay on Lefty1, 0.455; in assay [16], 0.262. Besides, the composite Z-score in assay [1] was -0.122 (inactive). Besides, the z-score in assay [15] is 0.5; in assay [17] it was 0.854 (inactive).

In the case of `CCCCC(CC)C(O)C1C=CC2C(=O)N(c3ccccc3)C(=O)C2N1Nc1ccc(C#N)cc1` (stereo not given), the composite z-score in the assay with Albumin (Bos taurus) stood at 1.02; in assay [2], 0.64; in assay [3] it was 0.353; in [4] it was 0.595; in [5], 2.21; in [6], 0.664. Also, the composite z-score in the assay on Sam68 (KHDRBS1) was 1.13; in [7], 0.0027; in [8] it was 1.2; in assay [9], 1.34; in [10], 1.21; in [11], 0.702. Further, the composite z-score in [12] worked out at 0.922; in assay [13] it was 1.07; in assay [14], 0.208; in the assay on Lefty1, 0.131; in assay [16], 1.12. Further, in assay [1], the composite Z-score is 0.369 (inactive). The z-score was -0.213 in [15] and -1.92 (inactive) in assay [17].

Turning to `CO[C@H]1O[C@H](CO)[C@@H](OC(=O)Nc2ccc(Br)cc2)[C@@H]2OC(=O)[C@@H](Cc3ccccc3)C/C=C/C[C@H](Cc3ccccc3)C(=O)O[C@@H]12`, the composite z-score with Albumin (Bos taurus) is 0.771; in [2] it was 0.11; in [3], -0.0601; in [4], 0.635; in [5], 1.65; in assay [6], 0.0964. Moreover, the composite z-score in the assay on Sam68 (KHDRBS1) is 0.968; in assay [7], -0.173; in assay [8] it was 0.516; in assay [9], 2.43; in assay [10] it was 1.16; in assay [11], 0.619. Also, the composite z-score in assay [12] is 0.442; in assay [13], 0.313; in [14], 0.397; in the assay with Lefty1 it was -0.0196; in assay [16], 0.424. In addition, the composite Z-score in [1] was -1.09 (inactive). For the same compound, the values for the z-score in assay [15] and in assay [17] were 2.5 and -1.38 (inactive), respectively.

For the compound `NCCCCCNC(=O)[C@@H]1C[C@@H]2C(=O)N[C@@H](CCCCN)C(=O)N2[C@@H]1c1ccc(O)cc1`, the composite z-score with Albumin (Bos taurus) is -0.321; in [2], 0.353; in assay [3] it was -0.0162; in assay [4], 0.635; in assay [5] it was 2.38; in assay [6], 0.103. Besides, the composite z-score with Sam68 (KHDRBS1) is 1.3; in [7], 1.38; in assay [8], 1.15; in assay [9], 1.98; in assay [10] it was 1.23; in assay [11], 0.294. Further, the composite z-score in [12] is 0.782; in assay [13], 1.42; in [14], 1.74; in the assay on Lefty1, 1.57; in [16], 1.14. In assay [1], the composite Z-score was 0.562 (inactive). The z-score in assay [15] is -0.862; in assay [17], -0.364 (inactive).

With `CCCC[C@@H](O)C1=C(COC)C[C@H]2C(=O)N(C)C(=O)[C@H]2[C@H]1CO`, the composite z-score is 0.277 with Albumin (Bos taurus); -0.139 in assay [2]; -0.217 in [3]; 0.183 in assay [4]; -0.419 in [5]; 0.0048 in assay [6]. Moreover, the composite z-score is -0.0046 with Sam68 (KHDRBS1); 0.831 in [7]; 0.256 in assay [8]; 0.217 in [9]; -0.165 in assay [10]; -0.185 in assay [11]. Moreover, the composite z-score in assay [12] was 0.171; in [13] it was 0.504; in assay [14], 0.201; with Lefty1 it was 1.14; in assay [16], -0.11. The composite Z-score in assay [1] was 0.0275 (inactive). For the same compound, the values for the z-score in assay [15] and in [17] were -0.278 and 0.0646 (inactive), respectively.
